Source: ChEMBL document CHEMBL1961873, “Compounds: GSK PKIS; Assays: Nanosyn kinase panel” (2012)
Where “and” joins values, the source holds several entries; their conditions need not be identical. Identical values can stand only once.

Tests used:
[1] = molecular target: MAP/microtubule affinity-regulating kinase 3 (Homo sapiens) (UniProt P27448); settings: at 1 µM;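 also: reported values are averaged percent inhibition of MARK3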
[2] = molecular target: T1, MAP/microtubule affinity-regulating kinase 4 (Homo sapiens) (UniProt Q96L34); settings: at 0.1 µM
T1 sequence (whole entry): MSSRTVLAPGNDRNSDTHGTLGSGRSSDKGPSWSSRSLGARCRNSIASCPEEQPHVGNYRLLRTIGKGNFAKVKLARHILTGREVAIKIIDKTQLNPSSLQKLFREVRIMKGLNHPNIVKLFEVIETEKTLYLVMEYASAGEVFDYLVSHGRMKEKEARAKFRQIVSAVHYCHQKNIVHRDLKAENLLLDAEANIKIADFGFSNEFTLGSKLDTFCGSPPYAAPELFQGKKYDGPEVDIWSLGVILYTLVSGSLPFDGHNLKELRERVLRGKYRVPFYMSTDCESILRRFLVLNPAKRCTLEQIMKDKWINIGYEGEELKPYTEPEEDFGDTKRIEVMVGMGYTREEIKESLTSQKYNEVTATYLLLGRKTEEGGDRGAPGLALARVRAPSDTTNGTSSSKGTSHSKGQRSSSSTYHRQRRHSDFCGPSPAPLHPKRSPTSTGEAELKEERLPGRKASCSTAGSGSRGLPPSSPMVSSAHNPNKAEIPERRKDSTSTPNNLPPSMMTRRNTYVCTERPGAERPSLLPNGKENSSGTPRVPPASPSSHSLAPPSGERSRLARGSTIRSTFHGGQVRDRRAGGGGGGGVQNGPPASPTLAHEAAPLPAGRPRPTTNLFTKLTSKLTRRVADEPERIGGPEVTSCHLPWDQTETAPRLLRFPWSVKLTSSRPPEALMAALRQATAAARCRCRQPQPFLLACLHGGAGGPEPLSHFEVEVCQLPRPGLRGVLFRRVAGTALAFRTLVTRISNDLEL

[3] = molecular target: T1, MAP/microtubule affinity-regulating kinase 4 (Homo sapiens); settings: at 1 µM
[4] = molecular target: Maternal embryonic leucine zipper kinase (Homo sapiens) (UniProt Q14680); settings: at 0.1 µM
[5] = molecular target: Maternal embryonic leucine zipper kinase (Homo sapiens) (UniProt Q14680); settings: at 1 µM
[6] = molecular target: MAP kinase-interacting serine/threonine-protein kinase 1 (Homo sapiens) (UniProt Q9BUB5); settings: at 0.1 µM
[7] = molecular target: MAP kinase-interacting serine/threonine-protein kinase 1 (Homo sapiens) (UniProt Q9BUB5); settings: at 1 µM
[8] = molecular target: MAP kinase-interacting serine/threonine-protein kinase 2 (Homo sapiens) (UniProt Q9HBH9); settings: at 0.1 µM
[9] = molecular target: MAP kinase-interacting serine/threonine-protein kinase 2 (Homo sapiens) (UniProt Q9HBH9); settings: at 1 µM
[10] = molecular target: Serine/threonine-protein kinase MARK2 (Homo sapiens) (UniProt Q7KZI7); settings: at 0.1 µM;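 also: mean percent inhibition of PAR-1Balpha kinase activity, reported from the GSK PKIS screen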
Serine/threonine-protein kinase MARK2 (Homo sapiens), sequence (Q7KZI7 whole entry): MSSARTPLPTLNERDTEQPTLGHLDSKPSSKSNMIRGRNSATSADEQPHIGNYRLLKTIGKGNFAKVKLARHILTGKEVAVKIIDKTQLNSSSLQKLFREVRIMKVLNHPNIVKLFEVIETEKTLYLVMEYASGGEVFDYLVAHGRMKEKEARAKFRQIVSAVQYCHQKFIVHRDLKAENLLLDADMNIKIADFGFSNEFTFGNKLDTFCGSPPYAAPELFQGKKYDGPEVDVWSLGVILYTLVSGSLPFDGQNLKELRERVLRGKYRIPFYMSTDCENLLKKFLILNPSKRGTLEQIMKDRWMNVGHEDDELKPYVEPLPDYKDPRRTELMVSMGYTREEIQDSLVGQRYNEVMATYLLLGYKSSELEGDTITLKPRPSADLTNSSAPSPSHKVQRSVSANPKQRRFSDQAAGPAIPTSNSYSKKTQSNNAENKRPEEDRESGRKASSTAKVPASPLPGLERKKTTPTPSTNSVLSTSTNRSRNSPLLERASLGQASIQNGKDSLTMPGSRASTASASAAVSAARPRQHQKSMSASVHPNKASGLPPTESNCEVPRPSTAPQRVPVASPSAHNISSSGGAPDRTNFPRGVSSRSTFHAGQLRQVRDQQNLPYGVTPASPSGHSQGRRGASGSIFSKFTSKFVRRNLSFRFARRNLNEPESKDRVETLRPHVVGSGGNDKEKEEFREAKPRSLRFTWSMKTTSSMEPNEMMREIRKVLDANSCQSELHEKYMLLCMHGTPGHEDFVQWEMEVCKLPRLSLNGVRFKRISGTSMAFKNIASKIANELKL

MAP kinase-interacting serine/threonine-protein kinase 1 (Homo sapiens), sequence (Q9BUB5 whole entry, looked up): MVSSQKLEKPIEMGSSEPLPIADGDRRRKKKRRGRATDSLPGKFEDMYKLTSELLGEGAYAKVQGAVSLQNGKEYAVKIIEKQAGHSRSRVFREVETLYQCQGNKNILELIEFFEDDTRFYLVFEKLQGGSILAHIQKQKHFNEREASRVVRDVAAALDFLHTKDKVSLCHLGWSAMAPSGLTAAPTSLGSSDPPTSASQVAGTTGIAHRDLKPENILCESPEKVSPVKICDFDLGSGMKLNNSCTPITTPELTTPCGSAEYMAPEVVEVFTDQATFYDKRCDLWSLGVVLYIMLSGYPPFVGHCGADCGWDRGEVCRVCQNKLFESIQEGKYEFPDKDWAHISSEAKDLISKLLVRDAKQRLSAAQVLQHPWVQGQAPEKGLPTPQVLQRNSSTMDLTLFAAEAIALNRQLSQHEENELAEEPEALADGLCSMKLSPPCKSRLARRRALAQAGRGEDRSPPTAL
Maternal embryonic leucine zipper kinase (Homo sapiens), sequence (Q14680 whole entry, looked up): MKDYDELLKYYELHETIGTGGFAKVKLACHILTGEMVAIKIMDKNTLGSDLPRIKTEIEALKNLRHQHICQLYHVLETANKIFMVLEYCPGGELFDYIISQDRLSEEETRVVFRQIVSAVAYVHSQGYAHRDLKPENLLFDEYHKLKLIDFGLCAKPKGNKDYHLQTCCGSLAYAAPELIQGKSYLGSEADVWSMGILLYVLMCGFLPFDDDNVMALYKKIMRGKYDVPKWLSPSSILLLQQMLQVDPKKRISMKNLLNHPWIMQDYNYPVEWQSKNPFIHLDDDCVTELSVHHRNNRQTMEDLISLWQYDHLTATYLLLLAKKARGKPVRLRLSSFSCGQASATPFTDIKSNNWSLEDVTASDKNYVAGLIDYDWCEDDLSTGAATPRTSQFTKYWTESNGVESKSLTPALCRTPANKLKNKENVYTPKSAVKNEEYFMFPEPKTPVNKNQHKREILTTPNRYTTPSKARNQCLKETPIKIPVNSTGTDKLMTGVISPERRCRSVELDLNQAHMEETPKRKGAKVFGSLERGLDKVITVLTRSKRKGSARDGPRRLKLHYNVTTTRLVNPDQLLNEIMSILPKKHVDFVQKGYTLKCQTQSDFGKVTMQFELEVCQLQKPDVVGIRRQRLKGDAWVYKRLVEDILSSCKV
MAP kinase-interacting serine/threonine-protein kinase 2 (Homo sapiens), sequence (Q9HBH9 whole entry, looked up): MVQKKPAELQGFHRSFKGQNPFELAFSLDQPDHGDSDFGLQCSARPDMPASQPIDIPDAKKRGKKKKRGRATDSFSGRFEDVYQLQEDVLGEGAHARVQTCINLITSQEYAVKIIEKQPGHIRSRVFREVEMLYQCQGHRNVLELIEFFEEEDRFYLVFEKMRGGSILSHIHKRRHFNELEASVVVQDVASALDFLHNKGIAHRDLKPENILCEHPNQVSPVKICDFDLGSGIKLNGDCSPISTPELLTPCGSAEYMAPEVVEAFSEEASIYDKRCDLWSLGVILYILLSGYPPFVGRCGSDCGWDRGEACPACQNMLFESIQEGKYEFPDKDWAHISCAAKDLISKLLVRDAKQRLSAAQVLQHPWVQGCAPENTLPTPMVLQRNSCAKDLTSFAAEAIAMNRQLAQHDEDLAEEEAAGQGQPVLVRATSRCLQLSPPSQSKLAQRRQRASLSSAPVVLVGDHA
MAP/microtubule affinity-regulating kinase 3 (Homo sapiens), sequence (P27448 whole entry, looked up): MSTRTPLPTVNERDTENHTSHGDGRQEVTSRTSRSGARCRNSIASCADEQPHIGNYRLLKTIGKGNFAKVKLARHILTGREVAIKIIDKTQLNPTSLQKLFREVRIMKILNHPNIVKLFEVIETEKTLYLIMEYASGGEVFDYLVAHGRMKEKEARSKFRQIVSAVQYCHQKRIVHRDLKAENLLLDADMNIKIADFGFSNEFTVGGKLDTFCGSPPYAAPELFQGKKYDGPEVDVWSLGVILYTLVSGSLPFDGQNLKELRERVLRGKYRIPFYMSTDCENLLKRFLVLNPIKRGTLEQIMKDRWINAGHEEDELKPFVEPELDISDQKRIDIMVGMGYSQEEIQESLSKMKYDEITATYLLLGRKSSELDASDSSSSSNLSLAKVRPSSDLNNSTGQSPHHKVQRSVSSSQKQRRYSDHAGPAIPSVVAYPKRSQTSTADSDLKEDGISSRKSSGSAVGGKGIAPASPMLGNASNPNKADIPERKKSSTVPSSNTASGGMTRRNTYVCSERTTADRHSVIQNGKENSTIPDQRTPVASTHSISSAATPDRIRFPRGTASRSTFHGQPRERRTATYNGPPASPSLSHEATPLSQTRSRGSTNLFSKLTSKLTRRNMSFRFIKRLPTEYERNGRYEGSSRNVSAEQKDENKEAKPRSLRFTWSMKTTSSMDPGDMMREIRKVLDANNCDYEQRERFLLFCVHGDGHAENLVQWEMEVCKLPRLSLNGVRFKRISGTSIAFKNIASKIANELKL

SMILES: FC(F)(F)CNc1nccc(-c2cnn3ncccc23)n1
- inhibition [1]: -0.26%
- inhibition [2]: 1.01%
- inhibition [3]: 0.89%
- inhibition [4]: 5.66%
- inhibition [5]: 27.5%
- inhibition [6]: 4.07%
- inhibition [7]: 20.6%
- inhibition [8]: 2.55%
- inhibition [9]: 26.4%
- inhibition [10]: 0.47%

SMILES: CC1=C(C(=O)Nc2ccc3[nH]ncc3c2)C(c2ccc(F)cc2)N=C(c2ccc(C(F)(F)F)nc2)N1 (centres undefined)
- inhibition [1]: 1.71%
- inhibition [2]: 0.35%
- inhibition [3]: 2.44%
- inhibition [4]: 2.15%
- inhibition [5]: 5.11%
- inhibition [6]: 2.55%
- inhibition [7]: 4.82%
- inhibition [8]: 0.9%
- inhibition [9]: 3.32%
- inhibition [10]: -1.01%

SMILES: CC(C)c1ccc(-c2cc(-c3c[nH]nc3-c3ccccn3)ccn2)cc1
- inhibition [1]: 0.71%
- inhibition [2]: -0.28%
- inhibition [3]: 0.5%
- inhibition [4]: 1.44%
- inhibition [5]: 3.48%
- inhibition [6]: 1.48%
- inhibition [7]: 3.11%
- inhibition [8]: 0.97%
- inhibition [9]: 2.83%
- inhibition [10]: -2.82%

SMILES: COc1ccc(Nc2ncc(-c3ccccc3)o2)cc1OC
- inhibition [1]: 26.7%
- inhibition [2]: 2.3%
- inhibition [3]: 19.4%
- inhibition [4]: 0.74%
- inhibition [5]: 8.76%
- inhibition [6]: 2.58%
- inhibition [7]: 28.8%
- inhibition [8]: 4.65%
- inhibition [9]: 26.1%
- inhibition [10]: 1.48%

SMILES: CC1(C)CC(n2cnc(-c3ccc(F)cc3)c2-c2ccnc(N)n2)CC(C)(C)N1
- inhibition [1]: 1.48%
- inhibition [2]: 1.1%
- inhibition [3]: 1.23%
- inhibition [4]: 2.12%
- inhibition [5]: 3.51%
- inhibition [6]: 1.11%
- inhibition [7]: 2.81%
- inhibition [8]: 0.35%
- inhibition [9]: 0.79%
- inhibition [10]: 0.16%

SMILES: OCCCNc1nccc(-c2c(-c3ccc(F)cc3)nn3cc(C(F)(F)F)ccc23)n1
- inhibition [1]: 3.84%
- inhibition [2]: 0.24%
- inhibition [3]: 2.09%
- inhibition [4]: 0.52%
- inhibition [5]: 2.27%
- inhibition [6]: 2.61%
- inhibition [7]: 6.2%
- inhibition [8]: 2.75%
- inhibition [9]: 3.6%
- inhibition [10]: -1.06%

SMILES: Cc1nnc(-c2cccc(-c3ccc(C(=O)NCC4CC4)cc3)c2)o1
- inhibition [1]: 7.47%
- inhibition [2]: 1.79%
- inhibition [3]: 2.85%
- inhibition [4]: 0.44%
- inhibition [5]: 6.34%
- inhibition [6]: 4.66%
- inhibition [7]: 6.32%
- inhibition [8]: 2.35%
- inhibition [9]: 6.05%
- inhibition [10]: 0.64%

SMILES: COc1cc2c(cc1Nc1nc(Nc3cccc(F)c3C(N)=O)c3cc[nH]c3n1)N(C(=O)CN1CCN(C(C)C)CC1)CC2
- inhibition [1]: 3.29%
- inhibition [2]: 0.59%
- inhibition [3]: 2.06%
- inhibition [4]: 2.86%
- inhibition [5]: 18.4%
- inhibition [6]: 1.4%
- inhibition [7]: 1.42%
- inhibition [8]: 1.33%
- inhibition [9]: 4.51%
- inhibition [10]: 0.26%

SMILES: COc1c(C(N)=O)cc(-c2ccc(Cl)cc2)cc1-c1ccc(S(N)(=O)=O)cc1
- inhibition [1]: 2.07%
- inhibition [2]: 0.45%
- inhibition [3]: 1.37%
- inhibition [4]: 6.28%
- inhibition [5]: 14.6%
- inhibition [6]: 3.66%
- inhibition [7]: 11.2%
- inhibition [8]: 2.02%
- inhibition [9]: 5.44%
- inhibition [10]: 1.8%

SMILES: CNC(=O)c1sc(-n2cnc3cc(OC)c(OC)cc32)cc1OCc1ccccc1C(F)(F)F
- inhibition [1]: 3.64%
- inhibition [2]: 2.02%
- inhibition [3]: 3.13%
- inhibition [4]: 2.63%
- inhibition [5]: 2%
- inhibition [6]: 3.25%
- inhibition [7]: 4.03%
- inhibition [8]: 0.55%
- inhibition [9]: 2.13%
- inhibition [10]: -0.7%

SMILES: O=C1Nc2ccccc2/C1=C1\CCc2cc(O)ccc21
- inhibition [1]: 40.1%
- inhibition [2]: 7.29%
- inhibition [3]: 33.1%
- inhibition [4]: 11.1%
- inhibition [5]: 56.8%
- inhibition [6]: 3.12%
- inhibition [7]: 7.84%
- inhibition [8]: 2.73%
- inhibition [9]: 15.9%
- inhibition [10]: 5.04%

SMILES: Nc1ncnc2occ(-c3ccc(NC(=O)Nc4cc(C(F)(F)F)ccc4F)cc3)c12
- inhibition [1]: 2.97% and -0.26%
- inhibition [2]: 0.43% and 1.7%
- inhibition [3]: 2.95% and 1.13%
- inhibition [4]: -6.51% and -4.36%
- inhibition [6]: 6.91% and 2.48%
- inhibition [7]: 30% and 16.5%
- inhibition [8]: 7.71% and 2.55%
- inhibition [9]: 40.3% and 28.8%
- inhibition [10]: -0.86% and -0.02%

SMILES: O=C(Nc1n[nH]c2nnc(-c3cccnc3)cc12)C1CC1
- inhibition [1]: 1.25%
- inhibition [2]: 0.54%
- inhibition [3]: 0.56%
- inhibition [4]: -0.51%
- inhibition [5]: 1.48%
- inhibition [6]: 0.68%
- inhibition [7]: -0.29%
- inhibition [8]: 0.77%
- inhibition [9]: 2.11%
- inhibition [10]: 0.83%

SMILES: COc1cccc(-n2ncc3c(N/N=C/c4ccc(C(=O)NCCN(C)C)cc4)ncnc32)c1
- inhibition [1]: 18.4%
- inhibition [2]: 2.02%
- inhibition [3]: 16.8%
- inhibition [4]: 2.38%
- inhibition [5]: 11.5%
- inhibition [6]: 39.4%
- inhibition [7]: 72.9%
- inhibition [8]: 28.7%
- inhibition [9]: 67.5%
- inhibition [10]: 1.55%

SMILES: CCCNc1cccc(-n2ncc3c(N/N=C/c4ccncc4)ncnc32)c1
- inhibition [1]: 9.23%
- inhibition [2]: 0.58%
- inhibition [3]: 9.44%
- inhibition [4]: -0.14%
- inhibition [5]: 3.93%
- inhibition [6]: 31.2%
- inhibition [7]: 69.1%
- inhibition [8]: 37.6%
- inhibition [9]: 72.2%
- inhibition [10]: 0.04%

SMILES: NS(=O)(=O)c1ccc(N/N=C2\C(=O)Nc3ccc(C(=O)NCc4ccncc4)cc32)cc1
- inhibition [1]: 34.4%
- inhibition [2]: 4.76%
- inhibition [3]: 33.7%
- inhibition [4]: 49.6%
- inhibition [5]: 90.6%
- inhibition [6]: 2.18%
- inhibition [7]: 10.9%
- inhibition [8]: 1.66%
- inhibition [9]: 6.27%
- inhibition [10]: 0.88%
